According to PubChem BioAssay (NCATS):
Inconclusive results are not listed. Activity calls are given as the source filed them. Calls follow the shape of the dose curve; as a rule, active = well fitted inhibition curve with a large enough effect; inconclusive = small, poorly fitted or top-dose-only effect, or effect the other way; inactive = flat fitted curve, though single readings scatter.

Biological target: ATP-dependent 6-phosphofructokinase (Trypanosoma brucei brucei) (UniProt O15648)
Assay: qHTS Assay to Find Inhibitors of T. brucei phosphofructokinase: hit validation (AID 492961);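 also: luminescence reports ADP formed as PFK phosphorylates fructose-6-phosphate with ATP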
Conditions: T. brucei PFK, ADP-Glo luminescence; series mostly up to 51.4 µM
Source text: NIH Molecular Libraries Probe Production Network [MLPCN] NIH Chemical Genomics Center [NCGC] Grant: 1 R03 MH092153-01 PI Name: Malcolm Walkinshaw, University of Edinburgh NCGC Assay Overview: Various species of the protozoan family Trypanosomatidae are responsible for a range of serious human diseases in tropical and subtropical areas of the world. […] Many of the disorders caused by trypanosomatids are fatal if left untreated, but most currently used drugs are inefficient and toxic. […] Oxidative metabolism involving the mitochondrial tricarboxylic acid cycle and oxidative phosphorylation are repressed in these parasites, and recent RNA interference (RNAi) experiments have shown that even partial depletion of certain individual glycolytic enzymes can lead to the death of cultured parasites. One such glycolytic enzyme, phosphofructokinase (PFK), catalyzes the formation of fructose-1,6-bisphosphate (F1,6BP) and ADP from fructose-6-phosphate (F6P) and ATP, and in many metabolic circumstances makes an important contribution to the control of flux through the glycolytic pathway. As a specific glycolytic target, PFK is particularly attractive as it catalyzes the first irreversible step in glycolysis, and structural and kinetic studies have shown very substantial and essential differences from corresponding host enzymes, allowing for the discovery of parasite-selective inhibitors. The goal of this screen is to find small-molecule inhibitors of T. brucei PFK using a biochemical assay that measures PFK activity as a function of ADP production. A luminescence-based assay for T. brucei PFK activity has been developed which uses luciferase to detect production of ADP. Traditional luciferase-based nucleotide detection reagents rely on ATP production as a direct substrate for the luciferase reaction; however, PFK catalyzes the transfer of a phosphate from ATP to F6P, resulting in the net depletion of ATP. To directly measure the ADP product of the PFK reaction, we used the ADP-Glo detection kit (Promega), which utilizes two separate reactions to 1) deplete all remaining uncatalyzed ATP and 2) convert all remaining ADP to ATP, which is then detected through a traditional luciferase-coupled reaction. Compounds were screened as a concentration-titration series that ranged from 57 uM to 0.7 nM.
NCGC Assay Protocol Summary: Substrate buffer was dispensed into white, solid 1536-well plates at 3uL/well in 0.1M triethanolamine (TEA) buffer, pH 8.0, containing final concentrations of 5 mM MgCl2, 0.01% Tween20, 0.5 mM fructose-6-phosphate (F6P) and 0.1mM ATP. Then, 23 nL of compounds or DMSO were delivered to each well using a pin tool. One uL T. brucei PFK (0.1M TEA, 0.01% Tween20, 0.1% bovine serum albumin (BSA) and 1.25nM PFK, final concentrations) was then dispensed, and plates were incubated at room temperature for 45 min. The luminescent detection reagent, ADP-Glo (Promega), was then added in two steps: the first reagent, ADP-Glo (which converts remaining uncatalyzed ATP), was added at 2.5uL/well and incubated for ten minutes at room temperature, and the second component, Kinase Detection reagent (which converts ADP to ATP as a substrate for luciferase-based luminescence), was added immediately after at 5uL/well, followed by one final ten minute room temperature incubation. The plates were measured on a ViewLux plate reader for luminescent signal using a clear filter with a one second exposure. The %Activity was determined from the corrected luminescence values. As no specific T. brucei PFK inhibitors have been identified in the literature, 1x (1.25nM) and 0x PFK enzyme controls (untreated) were included to normalize %Activity of identified inhibitors; 0x enzyme values corresponded to 100%Activity (full inhibition), while 1x PFK enzyme values were used to normalize 0%Activity (no inhibition). Concentration-response curves were fitted to the signals arising from the resulting luminescence. […]

ATP-dependent 6-phosphofructokinase (Trypanosoma brucei brucei), sequence (O15648 whole entry, looked up): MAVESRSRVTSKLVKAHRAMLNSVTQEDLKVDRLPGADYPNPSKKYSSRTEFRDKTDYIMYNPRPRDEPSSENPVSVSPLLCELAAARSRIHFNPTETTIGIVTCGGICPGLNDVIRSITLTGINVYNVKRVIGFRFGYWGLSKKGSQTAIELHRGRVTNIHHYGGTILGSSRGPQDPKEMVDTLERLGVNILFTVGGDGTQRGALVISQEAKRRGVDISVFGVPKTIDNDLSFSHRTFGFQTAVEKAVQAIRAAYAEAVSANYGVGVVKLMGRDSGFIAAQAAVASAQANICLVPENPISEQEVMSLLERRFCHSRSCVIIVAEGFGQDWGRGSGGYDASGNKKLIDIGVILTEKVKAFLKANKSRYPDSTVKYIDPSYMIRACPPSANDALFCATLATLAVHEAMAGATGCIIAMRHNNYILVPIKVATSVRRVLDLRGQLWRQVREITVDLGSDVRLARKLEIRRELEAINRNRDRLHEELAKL

Q: C[C@H]1C[C@@H]2[C@@H]([C@@H](O)C[C@@]3(C)[C@H]2CC[C@]3(O)C(=O)CO)[C@@]2(C)C=CC(=O)C=C12 was tested. Which outcome did it give?
A: inactive

Q: With CC[C@H]1CN2CCc3cc(OC)c(OC)cc3[C@H]2C[C@@H]1C[C@@H]1NCCc2cc(OC)c(OC)cc21 as the compound, how does the outcome read?
A: inactive

Q: O=c1[nH]c(=O)n(C2CCCO2)cc1F (stereo unspecified) was tested. Which outcome did it give?
A: inactive

Q: For CCC1=C[C@@H]2CN(C1)Cc1c([nH]c3ccccc13)[C@@](C(=O)OC)(c1cc3c(cc1OC)N(C)[C@@H]1[C@@](O)(C(=O)OC)[C@H](OC(C)=O)[C@]4(CC)C=CCN5CC[C@]31[C@@H]54)C2, which outcome is on record?
A: inactive

Q: With Nc1ccn([C@@H]2O[C@H](CO)[C@H](O)C2(F)F)c(=O)n1 as the compound, how does the outcome read?
A: inactive

Q: COc1cc(C(=O)NS(=O)(=O)c2ccccc2C)ccc1Cc1cn(C)c2ccc(NC(=O)OC3CCCC3)cc12 was tested. Which outcome did it give?
A: inactive

Q: Which outcome does the source give for Nc1ccn([C@@H]2CS[C@H](CO)O2)c(=O)n1 here?
A: inactive

Q: CN1c2cc(O)c(N=NC(N)=O)cc2CC1S(=O)(=O)O (stereo unspecified) was tested. Which outcome did it give?
A: inactive

Q: COC(=O)C[C@](O)(CCCC(C)(C)O)C(=O)O[C@@H]1C(OC)=C[C@]23CCCN2CCc2cc4c(cc2[C@H]13)OCO4 was tested. Which outcome did it give?
A: inactive

Q: Nc1ccc(S(=O)(=O)Nc2ncccn2)cc1 was tested. Which outcome did it give?
A: inactive

Q: CC=CC1=C(C(=O)O)N2C(=O)[C@H](NC(=O)[C@H](N)c3ccc(O)cc3)[C@@H]2SC1 was tested. Which outcome did it give?
A: inactive

Q: How did the outcome turn out when CC(C)(C)NC(=O)[C@H]1CN(Cc2cccnc2)CCN1C[C@@H](O)C[C@@H](Cc1ccccc1)C(=O)N[C@H]1c2ccccc2C[C@H]1O was run?
A: inactive

Q: How did the outcome turn out when O=C(O)CO.[NH2-].[NH2-].[Pt+2] was run?
A: inactive

Q: With CC1(C)O[C@@H]2C[C@@H]3[C@H]4C[C@@H](F)C5=CC(=O)C=C[C@]5(C)[C@@]4(F)[C@@H](O)C[C@]3(C)[C@]2(C(=O)CO)O1 as the compound, how does the outcome read?
A: inactive

Q: Which outcome does the source give for COc1c(N2C[C@@H]3CCCN[C@H]3C2)c(F)cc2c(=O)c(C(=O)O)cn(C3CC3)c12 here?
A: inactive

Q: Which outcome does the source give for COC(=O)C1=C(C)NC(C)=C(C(=O)OCCN2CCN(C(c3ccccc3)c3ccccc3)CC2)C1c1cccc([N+](=O)[O-])c1 (stereo unspecified) here?
A: inactive
